The text below walks through data of PubChem BioAssay (NCI).

The experiment has as its system HL-60(TB) leukemia. Kind of experiment: NCI-60 one-dose screen, 48 h (100 = growth as untreated, 0 = no growth, -100 = all killed). The conditions noted are these: 10 µM unless noted.

The panel holds about 83,000 compounds, 20% with a hit somewhere; the sample as a whole holds those more often.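 Treatment: one concentration, 48 hours, 96-well format. Scoring: percent growth, with anything below 10 considered active.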 A number with no mark means an inactive call. Active and inactive are the calls of the source.

Turning to `COC1C(O)CC(OC2CC(OC3CC(O[C@@H]4C(=O)c5c(cc6cc(OC7CC(OC8CC(O)C(O)C(C)O8)C(O)C(C)O7)c(C)c(O)c6c5O)CC4[C@H](OC)C(=O)C(C)=O)OC(C)C3O)OC(C)C2O)OC1C` (stereo partly specified), the growth was -18.6% (active).
Take `C=C1C(=O)O[C@H]2[C@H]1CC/C(COC(=O)NCCc1c[nH]c3ccc(OC)cc13)=C\CC[C@@]1(C)O[C@@H]21`: the growth was -42.8% (active).
On to `CCOc1cc(F)c([N+](=O)[O-])cc1[N+](=O)[O-]`, for which the growth is -12.6% (active).
In the case of `O=S(=O)(NCCNc1nccc(-c2c(-c3ccc(F)c(O)c3)nc3sccn23)n1)c1ccccc1`, the growth is 71%.
For `COc1ccc(-c2cc(-c3cccnc3)nc3sc4c(Cl)nnnc4c23)cc1OC` the value was 85.4%; for `COc1ccc(-c2c(C(=O)NS(C)(=O)=O)n(Cc3cccc(C(F)(F)F)c3)c3ccccc23)cc1`, 102%; for `N#Cc1nc(-c2ccc(Cl)cc2)cc(-c2ccc(Nc3nc(N4CCCCC4)nc(N4CCCCC4)n3)cc2)c1N`, 99.2%.
As to `Cc1c(C(C)(C)O)cn2ncnc(Oc3ccc(NC(=O)Nc4ccc(Cl)c(C(F)(F)F)c4)c(F)c3)c12`, the growth was 63.1%.
In the case of `COc1ccc2c(c1)O/C(=C\c1cccc(OCC(=O)Nc3nc4c(s3)CCCC4)c1)C2=O`, the growth is 27.4%.
As for `O=C(Nc1cc(F)cc2cccnc12)c1cnc(N2CCNCC2)cn1`, the figure is 77.1%; as for `C=C1C[C@@]2(C)C(CC[C@]3(C)C2CC=C2C4CC(C)(C)C[C@@H](OC(=O)/C(C)=C\C)[C@]4(C(=O)O)CC[C@]23C)C(C)(C)C1=O` (stereo partly specified), -32.4% (active).
